A selection: hits, their analogues and other compounds. The true share with any hit is near 7.4%.
ELG1 genotoxic: qHTS screen for small molecules that induce genotoxicity in human embryonic kidney (HEK293T) cells expressing luciferase-tagged ELG1 | Potency, µM (series often up to 46 µM), for inactives: top-dose activity change, positive = activation, actives largely listed as activators | HEK293T ELG1-luciferase reporter, luminescence, 16 h | 1.3% of 330,000 active; also: % of control where 0% means no effect; nearly all actives have a fitted effect of over 60% in size
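Step 1: seed 2,000 HEK293T ELG1-luciferase cells per well. Step 2: add compound or DMSO, incubate 16 hr at 37 °C. Step 3: ONE-Glo, 30 min at room temperature, read luminescence.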
Luc counter: Counterscreen for Luciferase (Kinase-Glo TM) Inhibition; Kinase-Glo luciferase, ATP luminescence, 8 min; Potency, µM (highest dose often 38.3 µM), for inactives: at the highest dose activity change, negative = inhibition, hits mostly inhibitors; 0.28% of 200,000 active; also: % is scaled to controls: 0 for no effect and ±100 for the full control effect; nearly all actives have a fitted effect of over 60% in size
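Compound is pinned into ATP-containing buffer (10 uM ATP, imidazole pH 7.2, 7 mM MgCl2). Kinase-Glo luciferase reagent is then added. Light output is recorded following an 8-min room-temperature incubation.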
NPC1 promoter act: qHTS Assay for NPC1 Promoter Activators; Huh7 NPC1 promoter luciferase reporter, 24 h; Potency, µM (top dose mostly 9.22 µM), for inactives: at the highest dose activation, most hits filed as activators; 2.4% of 320,000 active; also: % of control where 0% means no effect; nearly all actives have a fitted effect of over 60% in size
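Stably transfected Huh7 (NPC1 promoter→luciferase), 1500 cells/well in Opti-MEM + 10% FBS, 2 h settle, then compound 24 h at 37 °C. Luminescence after 10 min with Amplite reagent.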
SMN2 splice up: qHTS Assay for Enhancers of SMN2 Splice Variant Expression | Potency, µM (series often up to 46.1 µM), inactives show at the top dose activity change, positive = activation, actives largely listed as activators | HEK293 SMN2-luciferase splicing reporter, luminescence, 30-36 h | 2.8% of 210,000 active; also: % of control where 0% means no effect; nearly all actives have a fitted effect of over 55% in size
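qHTS luciferase splicing reporter: luminescence rises when SMN2 exon 7 is included in transfected HEK293 cells. Compound exposure lasted 30-36 h at 37C, with 4.5 mM final sodium butyrate as control, followed by a ONE-Glo read.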
Rab9 promoter act: qHTS Assay for Rab9 Promoter Activators; Potency, µM (series often up to 9.22 µM), inactives show at the top dose activation, negative = inhibition, usual class: activators; Huh7 Rab9 promoter-luciferase reporter, luminescence, 24 h; 2.8% of 320,000 active; also: % of control where 0% means no effect; nearly all actives have a fitted effect of over 60% in size
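Promoter activation is measured as luciferase luminescence in Huh7 cells stably transfected with a Rab9 promoter–luciferase construct, following 24 h compound exposure at 37 °C and 10 min reagent incubation at ambient temperature.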
FLuc modulator: qHTS profiling assay for firefly luciferase inhibitor/activator using purifed enzyme and Km concentrations of substrates (counterscreen for miR-21 project) | 6.9% of 360,000 active | Luciferin 4-monooxygenase (Photinus pyralis), P08659 | purified FLuc, Km substrates, luminescence inhibition | AID 588342, 2011 | Potency, µM (top dose mostly 57.5 µM), for the others: top-dose activity change, negative = inhibition, hits mostly inhibitors;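 also: plate controls were vehicle for no effect and reference inhibitor for full effect; nearly all actives have a fitted effect of over 55% in size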
Target sequence (P08659 whole entry, looked up): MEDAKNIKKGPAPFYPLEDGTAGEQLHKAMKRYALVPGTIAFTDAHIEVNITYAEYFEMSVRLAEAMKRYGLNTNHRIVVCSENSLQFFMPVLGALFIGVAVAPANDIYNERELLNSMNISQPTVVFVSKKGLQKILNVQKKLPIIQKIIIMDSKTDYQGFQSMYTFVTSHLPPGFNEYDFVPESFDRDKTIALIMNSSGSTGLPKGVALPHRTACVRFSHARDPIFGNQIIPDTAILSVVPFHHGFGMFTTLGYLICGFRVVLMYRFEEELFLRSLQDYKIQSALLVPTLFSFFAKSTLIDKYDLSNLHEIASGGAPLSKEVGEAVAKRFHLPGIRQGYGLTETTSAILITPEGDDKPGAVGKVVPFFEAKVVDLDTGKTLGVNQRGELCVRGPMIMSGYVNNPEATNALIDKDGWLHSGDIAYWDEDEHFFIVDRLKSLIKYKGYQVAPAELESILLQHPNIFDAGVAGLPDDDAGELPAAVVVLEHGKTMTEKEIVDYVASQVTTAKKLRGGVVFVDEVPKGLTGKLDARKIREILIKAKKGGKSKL
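Purified P. pyralis luciferase (10nM final) with 10uM D-luciferin and 10uM ATP (Km levels) in 50mM Tris acetate pH 7.5, 10mM Mg acetate, 0.01% Tween-20, 0.05% BSA; qHTS 6-point titration, ~60 µM downward; luminescence read.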
* = called active by the depositor; ? = inconclusive; . = no result given; [ ] = another dose, or the depositor's remark. Calls follow the shape of the dose curve; as a rule, active = well fitted curve in the direction sought with a large enough effect; inconclusive = small, poorly fitted or top-dose-only effect, or another doubt; inactive = no such curve, though single readings can be large; an effect the other way counts as inactive or inconclusive. Potency is read from the fitted curve at half-maximal effect.

SMILES	ELG1 genotoxic	Luc counter	NPC1 promoter act	SMN2 splice up	Rab9 promoter act	FLuc modulator
COc1cc(/C=N/NC(=O)c2ccc3c(c2)OCCO3)cc(Br)c1O	14%	.	2%	.	15%	11µM*
Fc1cccc(/C=N/N=C/c2cccc(F)c2)c1	?	-5%	?	13%	?	2.7µM*
O=C(c1ccco1)N1CCN(c2ccc(Cl)cc2)CC1	?	0%	?	11µM*	?	17µM*
CC(=O)/C(=C(/O)c1ccccc1)c1nc2ccccc2[nH]1	8%	-1%	9%	22%	17%	1%
CCCCN1C(=O)/C(=C2\SC(N3CCOCC3)=NC2=O)c2ccccc21	-2%	.	2µM*	.	2µM*	?
COc1ccc2oc(C(=O)OC(C)C(=O)Nc3ccc(N4CCOCC4)cc3)c(C)c2c1 (configuration not stated)	6%	.	-5%	.	-3%	-12%
COC(=O)c1sc(-c2ccc(Cl)cc2)cc1NC(=O)/C=C/C(=O)O	2%	.	0%	.	-6%	9.5µM*
CCCc1nnc(NC(=O)c2cc3ccccc3o2)s1	27%	.	3.5µM*	.	4µM*	13µM*
CCOC(=O)Cc1csc(NC(=O)c2ccc(C)cc2)n1	-4%	-8%	14%	.	14%	11µM*
COC(=O)c1nnc(C(=O)NCc2ccccc2)c2[nH]c3ccccc3c12	.	1%	.	-6%	.	.
CCN1CCOC(=O)C1CC(=O)Nc1ccc(Br)cc1 (configuration not stated)	.	.	.	4%	.	0%
O=C(CSc1nc2c([nH]c3ccccc32)c(=O)n1-c1cccc(C(F)(F)F)c1)N1CCc2ccccc21	.	.	.	.	.	-1%
CC(C)(C)NC(=O)COc1ccc(-c2ccccc2)cc1	?	-2%	?	12%	23%	19µM*
Cc1oc(-c2cccc(Cl)c2)nc1CS(=O)(=O)CC(=O)NC(C)CCc1ccccc1 (configuration not stated)	.	.	.	-1%	.	-17%
CCOC(=O)CSc1nc(-c2ccc3c(c2)OCO3)ccc1C#N	?	5%	2.5µM*	11%	0.79µM*	5.4µM*
Cc1nn(C)c(C(=O)N/N=C/c2ccc(Br)cc2)c1Cl	1%	6%	-1%	1%	3%	-10%
Cc1ccccc1NC(=O)Cn1c(=O)n(CCC(=O)N2CCc3ccccc3C2)c(=O)c2ccccc21	.	.	.	-1%	.	-8%
O=C(Nc1ccc(OC(F)F)c(Cl)c1)c1ccccn1	2.3µM*	-14%	1µM*	11µM*	0.63µM*	3.4µM*
Cc1cccc(N2CCN(C(=O)c3ccc(NC(=O)c4nsc5ccccc45)cc3)CC2)c1C	.	.	.	.	.	6µM*
CC(=O)Nc1ccc(SCC(=O)c2cc(C)n(Cc3cccs3)c2C)cc1	?	3%	13%	-53%	?	17µM*
CCOC(=O)c1sc(/N=C/c2c(O)ccc3ccccc23)cc1C	0%	-2%	3%	-34%	2%	19µM*
O=C(NN=C1c2ccccc2-c2ccccc21)c1ccccn1	3%	-2%	21%	-19%	15%	5.4µM*
Cc1occc1C(=O)N/N=C/c1cccs1	11%	?	?	25%	?	?
O=C(Nc1ccc(Cl)cc1)OCCN1CCN(Cc2ccccc2)CCC1=O	.	1%[39.9 µM]	.	.	.	.
O=C1C(C=NCc2ccco2)=C(O)c2ccccc21	5.2µM*	6%	21%	?	28%	6.7µM*
Cc1ccc(CNC(=O)CCCOc2cc(=O)n(C)c3ccccc23)o1	?	2%	-10%	?	0%	-2%
Nc1nc(SCc2ccc([N+](=O)[O-])cc2)c2ncn([C@@H]3O[C@H](CO)[C@H](O)[C@H]3O)c2n1	.	-2%	.	?	.	.
Cc1ccc(-c2nnc(SCC(=O)NC(C)(C)C)nc2-c2ccc(C)cc2)cc1	.	.	.	.	.	4%

Assay outcomes as filed in PubChem.
